# Laboratory results taken from PubChem BioAssay AID1053193 (Broad Institute, 2014).
# A number with no mark means an inactive call.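 Rule for the calls: active = cell killing, with a fitted half-maximal concentration at or below twice the top valid dose tested; inconclusive = flat curve losing 30 to 70% signal, or unreliable fit; inactive = effect in the rising direction, plus the rest.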
# Assay: viability loss in A549 lung cells – cell-based, CellTiter-Glo luminescence, 72 h, dry powder, cytotoxicity control, dose response (AID 1053193)
# Conditions: CellTiter-Glo ATP luminescence; series mostly up to 50 µM; activity change, negative = cytotoxicity: at the top concentration
row,SMILES,"activity change, negative = cytotoxicity"
1,COc1cc(CC2C(=O)Nc3ccccc32)cc(C)c1O (stereo not given),-4.45%
2,CNc1ccccc1C(C)(C)c1cc(-c2cccc(OC)c2)no1,-0.576%
3,COc1ccc(Nc2ccccc2N)cc1,-1.42%
4,OCc1ccc(-c2nn(Cc3ccccc3)c3ccccc23)o1,-2.1%
5,O=C(O)C1CCN(c2nc(-c3ccccc3)c3cc(Br)ccc3n2)CC1,-2.6%
6,O=C(c1c(F)cccc1F)N(Cc1ccccc1)Cc1ccccc1,-6.22%
7,CCc1ccc(-n2c(=S)sc3c(=O)n(-c4ccccc4C)c(SCC(=O)O)nc32)cc1,-11.7%
8,CCc1cccc2c1NC1(CCCC1)CC2C (stereo not given),-3.12%
9,Cc1cccc(NC(=O)NCc2ccc3c(c2)cc(C)n3C)c1,-12.5%
10,Cc1ccc(S(=O)(=O)NCc2ccc3c(c2)cc(C)n3C)cc1,-4.57%
11,Cc1cc(C)c(S(=O)(=O)NCCn2c(C)cc3ccccc32)c(C)c1,-0.395%
12,Cc1cc2cc(CNC(=O)Nc3cccc(Cl)c3)ccc2n1C,-10.6%
13,Cc1ccc(CSc2nc3[nH]ncc3c(=O)[nH]2)cc1,-17.7%
14,Cc1cc2ccccc2n1CCNC(=O)COc1ccc2ccccc2c1,-0.685%
15,Cc1cc2cc(CNC(=O)Nc3ccc(Cl)c(Cl)c3)ccc2n1C,-11.5%
